Assay results from PubChem BioAssay (Tox21).
Records with an inconclusive call do not appear. Entries that show only a call come without a potency. Active and inactive are the calls of the source. Calls come from the whole dose curve; as a rule, active = well fitted cell-killing curve with a large enough effect in the repeat runs; inconclusive = weak or mixed curves, or effect the other way; inactive = flat fitted curve, though single readings scatter.

Tests used:
[1] = cAMP Responsive Elements (CRE) small molecule antagonists, cell-based qHTS assay: qHTS cell viability counter screen (AID 2060913); details: CRE-bla HEK293T viability, CellTiter-Glo luminescence, 5 h; series mostly up to 92.4 µM; note: nearly all actives have a fitted effect of over 40% in size
Summary of the method: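 Cytotoxicity read in the same wells as the CRE-bla HEK293T antagonist assay: after 3 h compound with 0.25 uM NKH477 final and 2 h beta-lactamase substrate, CellTiter-Glo luminescence measured.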

[2] = cAMP Responsive Elements (CRE) small molecule agonists, cell-based qHTS assay: qHTS cell viability counter screen (AID 2060914); details: CRE-bla HEK293T viability, CellTiter-Glo luminescence, 5 h; series mostly up to 92.4 µM;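 note: viability read after 3 h of compound exposure; nearly all actives have a fitted effect of over 50% in size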
Summary of the method: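 Cells are seeded and incubated 18 h, treated with compounds in DMSO for 3 h, read for the bla reporter, then given CellTiter-Glo; luminescence is measured after 30 min at room temperature.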

| SMILES | Potency [1] | Potency [2] |
| --- | --- | --- |
| C=CC(=O)OCCN(C)C | inactive | inactive |
| CNC(=O)/C=C(\C)OP(=O)(OC)OC | inactive | inactive |
| C1CC2OC2CC1C1CO1 (stereo not drawn) | inactive | inactive |
| CC(C)(C)NC[C@H](O)c1ccc(O)cc1Cl | inactive | inactive |
